Data reported in PubChem BioAssay AID1531 (NMMLSC, 2009).
Among all 290,000 compounds or so, about 3,300 (1.1%) were called active. The sample holds actives, similar compounds and a random draw of the others, so the mix is not that of the screen. Values without a mark were called inactive. Cut-off read from the data, not from the text of the source: active = binding response below about 67% or above about 130%; inconclusive = no clear call, values can overlap the other calls; inactive = in between.

Each compound was assayed against Mitogen-activated protein kinase kinase kinase 2 (Homo sapiens) (UniProt Q9Y2U5) (assay: modulators of MEK5 binding to wildtype MEKK2, primary screen, biochemical, multiplex bead flow cytometry, Alexa488-MEK5 (AID 1531)). Conditions: Alexa488-MEK5 binding to MEKK2 WT, at 10 µM, actives lie on both sides.

Structure (SMILES)	binding response (% of control)
O=C(N/N=C/c1cccc(O)c1)c1cc2c(ccc3ccccc32)o1	97%
c1ccc2cc(OCCN3CCCC3)ccc2c1	102%
O=C(NCCCN1CCCC1=O)C(=O)NCC1OCCN1S(=O)(=O)c1ccc(Br)cc1 (configuration not stated)	103%
Cc1cccc(C(=O)OC(C)CN2CCN(C)CC2)c1 (configuration not stated)	97%
CC1(C)C=Cc2c(ccc3c2OC[C@@H](c2ccc(O)cc2O)C3)O1	107%
OCC[C@H]1C[C@H](O)[C@@H](O)[C@]2(CCCCO2)O1	98%
CS(=O)(=O)Nc1cccc(C2=NN(C(=O)c3cccc(F)c3)C(c3cccs3)C2)c1 (configuration not stated)	102%
Cc1nc2sccn2c(=O)c1S(=O)(=O)NCCc1ccccc1	99%
CCC(C(=O)NCc1cccnc1)n1nc(C)c2sc3ccccc3c2c1=O (configuration not stated)	103%
O=C(NCC1CCN(Cc2ccccc2Cl)CC1)Nc1cccc(Cl)c1	110%
CCC(C)NC(=O)C1c2ccccc2Oc2ccccc21 (configuration not stated)	72%
OC(COc1cccc2ccccc12)CN1CCN(c2ccccn2)CC1 (configuration not stated)	105%
O=C(NC1CCN(Cc2ccccc2)CC1)c1c(F)cccc1F	113%
CCCCn1c(SCC(=O)NCCc2ccc(OC)c(OC)c2)nc2c1c(=O)n(C)c(=O)n2C	-4% [inhibitor] (active)
Cc1snc(SCc2c(F)cccc2Cl)c1C#N	108%
COc1cccc(CN(C)CC(O)COC(c2ccccc2)c2ccccc2C)c1 (configuration not stated)	150% (active)
COc1ccc(Cl)cc1NC(=O)NCC1CCN(Cc2ccccc2F)CC1	118%
O=C(NCc1ccccc1)c1onc(CSc2ccncc2)c1C(=O)NCc1ccccc1	104%
CCn1cc(CN2CCC(n3nccc3NC(=O)CCCc3ccccc3)CC2)c(C)n1	108%
O=C1CC2(CCCC2)Oc2ccc(Cl)cc21	109%
Cc1ccccc1OCC(O)CN1CCN(c2ccccn2)CC1 (configuration not stated)	99%

Structure (SMILES)	binding response (% of control)
COc1ccc(C2CC(c3cccs3)=NN2c2ccc(F)cc2)cc1OC (configuration not stated)	88%
Cc1cccc(CN2CCC(CNC(=O)Nc3ccc(F)c(Cl)c3)CC2)c1	139% (active)
COc1cc2c(cc1OC)C(c1ccc(C)o1)CC(=O)N2 (configuration not stated)	98%
Cc1nc(-c2ccccc2)sc1C1(C)CC(c2cccnc2)=NO1 (configuration not stated)	101%
COc1ccc(C2CC(c3cccs3)=NN2c2nc(C)c(C(C)=O)s2)cc1OC (configuration not stated)	63% [inhibitor] (active)
O=C(NCCN1CCOCC1)c1ccc(/C=C2\Sc3ccccc3N(Cc3ccc(F)cc3)C2=O)cc1	128%
COc1cccc(/C=N/Nc2ncc(C(F)(F)F)cc2Cl)c1O	96%
CCc1ccc(NC(=O)Nc2ccncc2)cc1	107%
NS(=O)(=O)c1ccc(NC(=S)N2CCCC2)cc1	100%
CC(=O)N1c2ccc(S(=O)(=O)N3CCC(C(=O)NCc4ccc(F)cc4)CC3)cc2CC1C (configuration not stated)	99%
O=C(Cc1c(F)cccc1Cl)N1CCN(C(=O)c2ccco2)CC1	99%
O=C(CSc1ccc(-c2ccccn2)nn1)Nc1ccccc1	110%
Cc1ccc2c(c1)N(CC(=O)NCCc1ccc(Cl)cc1)C(=O)c1cccnc1O2	98%
COc1ccc(N2CCN(C(=O)C3CCN(C(=O)c4ccccc4Cl)CC3)CC2)cc1	97%
CCCn1c(=N)n(CC(=O)c2ccc(Cl)c(Cl)c2)c2ccccc21	139% (active)
COC(=O)CN1C(=O)C(C)(C)Oc2ccc(C(=O)Nc3cccc(OC)c3)cc21	108%
CC(C)(C)c1ccccc1NC(=O)CN1C(=O)NC2(CCCC2)C1=O	100%
CCOC(=O)c1c(-c2ccc(-c3ccccc3)cc2)csc1NC(=O)CCC(=O)O	97%
O=C(NCC1CCCCC1)c1cc(S(=O)(=O)N2CCCCC2)ccc1N1CCOCC1	4% [inhibitor] (active)
CCCCOc1ccc(C(=O)NCc2ccncc2)cc1	111%
Cc1cccc(NC(=O)c2cccc(C(F)(F)F)c2)c1	91%

Structure (SMILES)	binding response (% of control)
CCCc1nnc(SCC(=O)N2C(C)CCCC2C)n1CC (configuration not stated)	812% (active)
O=C(CN1CCc2ccccc21)NC(c1ccccc1)c1ccccc1	95%
Cc1cccc(-c2nc3ccc(C(=O)NCCN4CCN(C)CC4)cc3nc2-c2cccc(C)c2)c1	156% (active)
COc1ccc(N(C)S(=O)(=O)c2ccc3c(c2)CC(C)N3C(=O)C2CC2)c(OC)c1 (configuration not stated)	101%
COC(=O)c1ccccc1NC(=O)C1CCN(C(=O)N2CCOc3ccccc32)CC1	103%
O=C(NCCc1ccc(Cl)cc1Cl)c1cc([N+](=O)[O-])c[nH]c1=O	96%
Nc1nc(Nc2ccccc2F)nc(NC2CCCCC2)c1[N+](=O)[O-]	98%
O=C1NCC(=O)N(Cc2ccccc2)/C1=C/c1ccccc1	-4% [inhibitor] (active)
CC(NC(=O)C1CCCN(S(=O)(=O)c2ccc(-n3cnnn3)cc2)C1)c1ccc(F)cc1 (configuration not stated)	108%
COc1ccc(N=C2SC(C(=O)Nc3ccc(F)cc3)CC(=O)N2C)cc1 (configuration not stated)	97%
O=C(CN1CCN(c2ccccn2)CC1)N1CCc2ccccc21	3% (active)
CCOC(=O)c1ccc(NC(=O)c2c(N)n(C)c(=O)[nH]c2=O)cc1	98%
CC1CN(C(=O)CCC(=O)NC2CCN(Cc3ccccc3)CC2)c2ccccc2O1 (configuration not stated)	107%
CC1(c2nnc(-c3ccncc3)o2)CC(c2cccnc2)=NO1 (configuration not stated)	105%
COc1ccccc1C(=O)NCc1nnc(SC(C)C(=O)Nc2nccs2)n1C (configuration not stated)	105%
CC(C)CCn1cnc2c1c(=O)n(CC(=O)NC(N)=O)c(=O)n2Cc1ccccc1	99%
COc1cccc(CNCCc2c[nH]c3ccccc23)c1OCc1ccccc1F	159% (active)
CC(=O)Nc1ccc(NC(=O)CS(=O)(=O)c2cn(CC(=O)N3CCCCC3)c3ccccc23)cc1	99%
CCCCCCCCCCOC(=O)Cn1c(COc2cccc(OC)c2)[n+](C)c2ccccc21	278% (active)
CCOC(=O)c1c(NC(=O)c2ccc(S(=O)(=O)N(C)CC3CCCO3)cc2)sc2c1CC(C)(C)NC2(C)C (configuration not stated)	134% (active)
